The campaign covered roughly 190,000 compounds. About 240 (0.13%) were called active. The sample as a whole holds a higher share of actives than the screen did. Values without a mark were called inactive. Cut-off read from the data, not from the text of the source: active = inhibition above about 40%.

Results on 56 compounds are retold here after PubChem BioAssay AID1008 (NMMLSC, 2008).

Sequence of Bcl-2-related protein A1 (Homo sapiens) (Q16548 whole entry, looked up): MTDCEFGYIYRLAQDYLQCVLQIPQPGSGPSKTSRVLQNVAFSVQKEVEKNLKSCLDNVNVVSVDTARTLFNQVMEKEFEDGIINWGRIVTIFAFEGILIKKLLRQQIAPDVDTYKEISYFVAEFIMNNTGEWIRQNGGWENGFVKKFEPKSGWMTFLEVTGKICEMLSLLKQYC

The assay has as its target Bcl-2-related protein A1 (Homo sapiens) (UniProt Q16548). Put plainly: inhibitors of Bim binding to Bfl-1, primary screen, biochemical, multiplexed, bead-based flow cytometry (AID 1008).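 Note: 0% = wells without compound plus tracer and 100% = blocker peptide.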 As to conditions: Bim-Bfl-1 binding inhibition, at 10 µM, active compounds read high.
As to `CCN(C(=O)CN1CCN(Cc2ccccc2)CC1)c1c(N)n(Cc2ccccc2)c(=O)[nH]c1=O`, the inhibition (commonly the drop in the measured response relative to a control, in per cent) is -3%.
Then `CCOC(=O)/C(C#N)=C/c1cn(CCC(=O)O)nc1-c1ccc(Br)cc1`, with -9%; and `COc1ccc(NC(=O)Nc2ccc3nc(C)c(C)nc3c2)cc1`, with -2%; and `Cc1cccc(NC(=S)NCCN(C2CCCCC2)C2CCCC2)c1`, with -2%.
Then `CC(C(=O)NC1CCCC1)N(c1ccc(Oc2ccccc2)cc1)S(C)(=O)=O` (stereo unspecified), with -2%; and `CC(/C=N/NC(=O)c1ccncc1)=C\c1ccco1`, with -1%; and `Cc1ccc(/C=N/NC(=O)Cn2ccc(C(F)(F)F)n2)o1`, with -3%.
Then `Cn1cc(CN2CCC(C(O)CCc3ccccc3)CC2)c(-c2ccccc2F)n1` (stereo unspecified), with -5%; and `COc1cc(OC)cc(-c2nnc(N(C)C(=O)c3ccncc3)s2)c1`, with -10%; and `CCCCCN(C(=O)NC(=O)Nc1cccc(C)c1C)S(C)(=O)=O`, with -7%.
As to `CCOC(=O)C1(Cc2cccc(OC)c2)CCCN(S(=O)(=O)c2cccnc2)C1` (stereo unspecified), the inhibition is -2%.
Consider `Cc1cccc(Cn2cnc3c(N)c(C)c(C)cc32)c1`, for which the inhibition is -4%.
Consider `COc1cccc(CNC(=O)CCN2C(=S)NC(C)(C)CC2C)c1` (stereo unspecified), for which the inhibition was -5%.
As to `C/C(=N\NC(=O)c1cc2c(s1)CCC(C)C2)c1cccnc1` (stereo unspecified), the inhibition was 0%.
The same measure for `CC1CCN(S(=O)(=O)c2ccc(S(=O)(=O)NCc3cccnc3)cc2)CC1`: 6%.
Then `Cc1ccc(O)c(-c2cc(C(=O)Nc3c(C)n(C)n(-c4ccccc4)c3=O)[nH]n2)c1`, with -2%; and `Cc1cc(/C=C2/NC(=O)NC2=O)c(C)n1-c1cccnc1`, with -4%; and `C=CCN(CC=C)C(=O)COC(=O)c1n[nH]c2ccccc12`, with -7%.
On to `O=C(CC1SC(=Nc2ccccc2)N(Cc2ccccn2)C1=O)Nc1cccc(Cl)c1` (stereo unspecified), for which the inhibition was 11%.
The same measure for `O=C(CCN1CCCCC1)N=Nc1c(O)[nH]c2ccccc12`: 0%; for `COc1ccc(S(=O)(=O)Nc2ccc(O)c(Sc3nc4ccccc4s3)c2)cc1`: 9%; for `Clc1ccc(CSc2nnc(/C=C/c3ccccc3)o2)c(Cl)c1`: -12%.
The same measure for `CCN(CC)CCCNC(=O)c1ccc2c(=O)n(Cc3ccc4c(c3)OCO4)c(=S)[nH]c2c1`: -5%.
For `N#C/C(=C(\O)C(F)(F)F)c1nnc2n1CCCCC2`, the inhibition is -5%.
As to `CC(C)Cn1c(N)c(C(=O)COC(=O)CN2C(=O)C3CC=CCC3C2=O)c(=O)n(C)c1=O` (stereo unspecified), the inhibition is -8%.
Then `CCCOC(=O)c1c(NC(=O)c2cnn3c2NC(c2ccccc2)CC3C(F)(F)F)sc2c1CCCC2` (stereo unspecified), with -18%.
Take `CCN(CC)S(=O)(=O)c1ccc(Cl)c(C(=O)NC(C)C(c2cccs2)N2CCCC2)c1` (stereo unspecified): the inhibition is -5%.
With `Cc1c(NC(=O)/C=C/C(=O)O)cccc1[N+](=O)[O-]`, the inhibition was -15%.
Then `C/C(=C\c1ccco1)C1Nc2cccc3cccc(c23)N1`, with 45% (active).
The same measure for `COCCNC(=O)Nc1ccc2nc(-c3ccco3)c(-c3ccco3)nc2c1`: 48% (active); for `Cc1cc(OC(=O)c2ccccc2)c([N+](=O)[O-])c(=O)[nH]1`: -5%.
As for `COc1cccc(C(O)Cc2nc3ccccc3n2C)c1OC` (stereo unspecified), the inhibition was -3%.
The same measure for `CCO[C@H]1OC(C(=O)N2CCOCC2)=C[C@@H](c2ccc3c(c2)OCO3)[C@@H]1CCCO`: -4%.
The same measure for `COc1ccc(N(C)S(=O)(=O)c2cccc3nsnc23)cc1`: -6%; for `O=C(COC(=O)/C(=C/c1cccs1)c1cccs1)NCc1ccccc1Cl`: 0%; for `COc1ccc(-c2ccc(CCC(=O)O)n2-c2ccc(O)cc2)cc1`: 5%.
The same measure for `COc1ccc(C(=O)CSc2nnnn2C)c(OC)c1`: -5%; for `CSCC(NS(=O)(=O)c1ccc(C)cc1)C(=O)O` (stereo unspecified): -9%.
For the compound `CCc1nnc(NC(=O)/C=C/c2ccc(C)o2)s1`, the inhibition is -1%.
As for `COc1ccc(OC)c2[nH]c(=O)c(CCNC(=O)C(=O)c3c[nH]c4ccccc34)cc12`, the inhibition was -9%.
Then `O=C(O)CCS(=O)(=O)c1ccc(-c2ccccc2)cc1`, with 0%; and `C/C(=N\NC(=O)COc1c(C)cccc1C)c1cccs1`, with -7%.
Consider `CN(C(=O)c1c(Cl)cnn1C)C12CC3CC(CC(C3)C1)C2`, for which the inhibition was 21%.
Then `O=C(Nc1nc(-c2cccnc2)cs1)c1ccccc1F`, with -9%.
Then `CCCCN=C1C([N+](=O)[O-])=CC=C2C1=NC1(CCCCC1)N2O`, with 0%.
The same measure for `CN(C(=O)COc1ncnc2c1cnn2-c1ccccc1)C1CCCCC1`: -7%; for `CC1CCCCC1NC(=O)CO/N=C/c1ccc(OC(F)F)cc1` (stereo unspecified): -7%; for `CCn1c(=S)[nH]c2sc3c(c2c1=O)CCCCC3`: 3%.
On to `Cc1cccc(C2c3[nH]c4ccccc4c3CCN2C(=O)c2cc(-c3cccn3C)n[nH]2)n1` (stereo unspecified), for which the inhibition was -4%.
For the compound `CCn1c(C(C)NC(=O)c2ccc(C)cc2)n[nH]c1=S` (stereo unspecified), the inhibition was 1%.
Turning to `CN(C)S(=O)(=O)N1CCN(c2ccc([N+](=O)[O-])cc2)CC1`, the inhibition was 0%.
Take `Cc1ccc(C2=N/C(=C\c3ccc(OS(=O)(=O)c4ccc(C)cc4)cc3)C(=O)O2)cc1`: the inhibition was -2%.
The same measure for `COc1ccc(NC(=O)Nc2ccc3nsnc3c2)cc1`: -1%.
The same measure for `Cc1nonc1C1CCCN1Cc1nc(-c2ccc(F)cc2F)oc1C` (stereo unspecified): -4%.
The same measure for `CC(C)CN(C(=O)CN1CCN(S(=O)(=O)c2ccccc2)CC1)c1c(N)n(CC(C)C)c(=O)[nH]c1=O`: -2%; for `CCN(CCn1cccn1)Cc1nc(-c2ccc(C(=O)OC)cc2)no1`: -5%.
